For six compounds, Potency and outcome results are on record in PubChem BioAssay (Tox21).

Several values for one entry are separate records, joined by “and”; a condition that tells them apart may be missing. Identical values can stand only once. Records with an inconclusive call do not appear. Activity calls are given as the source filed them. Unless noted, calls follow the shape of the dose curve; as a rule, active = well fitted curve in the direction sought with a large enough effect in the repeat runs; inconclusive = weak or mixed curves; inactive = no such curve, though single readings can be large; an effect the other way counts as inactive or inconclusive.

Experiment [1] can be described thus: qHTS assay for small molecule agonists of the p53 signaling pathway - cell viability (AID 651633; calls by dose curve;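 also: p53RE-bla HCT reporter cells with a stable beta-lactamase p53 reporter; nearly all actives have a fitted effect of over 30% in size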). The note with it: p53RE-bla HCT-116 viability, ATP luminescence, 16 h; series mostly up to 83.3 µM. The method, boiled down:
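Viability counter-read: CellTiter-Glo luminescence (30 min, room temperature) in the same p53RE-bla plates. These plates had been exposed to compounds for 16 h at 37 C.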

Experiment [2] can be described thus: qHTS assay for small molecule disruptors of the mitochondrial membrane potential - cell viability (AID 720634; calls by dose curve;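 also: human HepG2 liver cancer cells; nearly all actives have a fitted effect of over 20% in size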). The settings on record: HepG2 viability, ATP luminescence (CellTiter-Glo), 1 h; series mostly up to 83.2 µM. Put shortly:
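HepG2 cells, 2,000 per well, attached overnight, then treated 1 hr at 37 C, 5% CO2. Viability read as ATP by CellTiter-Glo luminescence after 30 min at room temperature. Read in the same wells as the m-MPI membrane-potential dye assay.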
In general terms: In qHTS, concentration-response curves come from the screen itself.

Experiment [3] can be described thus: qHTS assay to test for compound auto fluorescence at 590 nm (red) in HepG2 cells (AID 720674). The settings on record: HepG2 autofluorescence, red 540/590 nm, 1 h; series mostly up to 91.3 µM. The method, boiled down:
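1 hr compound incubation on HepG2 cells, 37 C, 5% CO2; plate read ex 540 nm / em 590 nm; intensities reported as Rose Bengal sodium equivalents.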

Experiment [4] can be described thus: qHTS assay to test for compound auto fluorescence at 535 nm (green) in HepG2 cells (AID 720675). The settings on record: green autofluorescence 485/535 nm, 1 h; series mostly up to 91.3 µM.
Experiment [5] can be described thus: qHTS assay to test for compound auto fluorescence at 460 nm (blue) in HEK293 cells (AID 720678). The note with it: blue autofluorescence 405/460 nm; series mostly up to 91.3 µM. The method, boiled down: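 HEK293 cells (2,000/well, medium with 10% dialyzed FBS) attached 4-5 hr, then exposed to compound overnight at 37C, 5% CO2. Blue fluorescence read at 405/460 nm, with triamterene as reference fluorophore.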

Experiment [6] can be described thus: qHTS assay to test for compound auto fluorescence at 590 nm (red) in HEK293 cells (AID 720679). The note with it: red autofluorescence 540/590 nm; series mostly up to 91.3 µM. Put shortly: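 HEK293 cells (2,000/well, 10% dialyzed FBS) attached 4-5 hr, then dosed with compound or DMSO and incubated overnight at 37C, 5% CO2. Red fluorescence read at 540/590 nm, Rose Bengal sodium as reference fluorophore.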

Experiment [7] in a line: qHTS assay to test for compound auto fluorescence at 535 nm (green) in HEK293 cells (AID 720680). The settings on record: green autofluorescence 485/535 nm; series mostly up to 91.3 µM.
The nature of experiment [8]: qHTS assay to test for compound auto fluorescence at 460 nm (blue) in HEK293 cell free culture (AID 720681). The note with it: cell-free medium, autofluorescence 405/460 nm (blue); series mostly up to 91.3 µM. Put shortly:
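Blue fluorescence (Ex 405/Em 460 nm, triamterene-equivalent) was read immediately after pin transfer of compound or DMSO into medium (DMEM, 10% FBS) without cells.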

Experiment [9] is described as follows: qHTS assay to test for compound auto fluorescence at 590 nm (red) in HEK293 cell free culture (AID 720683). The settings on record: cell-free medium autofluorescence, Ex540/Em590 red; series mostly up to 91.3 µM. Put shortly:
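Red-channel autofluorescence of compounds in culture medium (DMEM, 10% FBS), no cells, measured at 540/590 nm. Rose Bengal sodium is the reference fluorophore for equivalence.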

The nature of experiment [10]: qHTS assay to test for compound auto fluorescence at 590 nm (red) in HepG2 cell free culture (AID 720684). The note with it: cell-free medium autofluorescence, red 540/590 nm; series mostly up to 91.3 µM. Put shortly:
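Plate contents were MEM with 10% FBS plus test compound or DMSO, no cells. Fluorescence was recorded with 540 nm excitation and 590 nm emission.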

Experiment [11] is described as follows: qHTS assay to test for compound auto fluorescence at 460 nm (blue) in HepG2 cell free culture (AID 720685). The settings on record: Cell-free culture medium, blue autofluorescence 405/460 nm; series mostly up to 91.3 µM. The method, boiled down:
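Compound (23 nL) or DMSO pinned into cell-free MEM with 10% FBS; blue fluorescence read at 405/460 nm excitation/emission, expressed as auto-fluorescence equivalency to triamterene.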

Experiment [12] in a line: qHTS assay to test for compound auto fluorescence at 535 nm (green) in HepG2 cell free culture (AID 720686). The note with it: Cell-free medium, green autofluorescence 485/535 nm; series mostly up to 91.3 µM.
Experiment [13] is described as follows: qHTS assay to test for compound auto fluorescence at 460 nm (blue) in HepG2 cells (AID 720687). The settings on record: autofluorescence 405/460 nm, 1 h; series mostly up to 91.3 µM. The method, boiled down:
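Blue-channel autofluorescence (Ex/Em 405/460 nm, triamterene-equivalent) was measured after 1 hr compound exposure at 37 C, 5% CO2. Cells were HepG2, plated overnight at 37 C in MEM plus 10% FBS.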

Experiment [14] deals with Glucocorticoid receptor (Homo sapiens) (UniProt P04150). The experiment is described as follows: qHTS assay to identify small molecule agonists of the glucocorticoid receptor (GR) signaling pathway (AID 720691; active = well fitted activation curve with a large enough effect in the signal ratio in the repeat runs, not every such curve was filed as active; the % refers to the signal ratio). The settings on record: GR-bla HeLa, beta-lactamase reporter ratio, 18 h; series mostly up to 62.4 µM. The method, boiled down:
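GR-bla HeLa cells carrying a GRE-driven beta-lactamase reporter, exposed to compounds for 18 h at 37 C. Reporter activation read as fluorescence after 2 h with LiveBLAzer B/G FRET substrate at room temperature.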

The target is the same in experiment [15]. As to the kind of experiment: qHTS assay to identify small molecule antagonists of the glucocorticoid receptor (GR) signaling pathway (AID 720692; active = well fitted inhibition curve with a large enough effect in the signal ratio in the repeat runs, not every such curve was filed as active; the % refers to the signal ratio). The settings on record: GR-bla HeLa, beta-lactamase FRET ratio, dexamethasone-stimulated, 18 h; series mostly up to 58.5 µM. Put shortly: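 GR-bla HeLa cells carrying a GRE-driven beta-lactamase reporter received compound after 4 h plating, then dexamethasone (5 nM final). After 18 h at 37C, the FRET substrate was loaded for 2 h at room temperature and fluorescence read.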

Experiment [16] in a line: qHTS assay for small molecules that induce genotoxicity in human embryonic kidney cells expressing luciferase-tagged ATAD5 (AID 651632). Also: nearly all actives have a fitted effect of over 15% in size. The note with it: HEK293T ATAD5-luciferase induction, 16 h; series mostly up to 83.3 µM. Put shortly: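 HEK293T cells carrying luciferase-tagged ATAD5 were given compound or DMSO vehicle and incubated 16 hr at 37C, 5% CO2. Luciferase activity was read after 30 min at room temperature with Amplite; a rise signals genotoxic stress.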

A short description of experiment [17]: qHTS assay for small molecules that induce genotoxicity in human embryonic kidney cells expressing luciferase-tagged ATAD5 - cell viability (AID 651634; calls by dose curve; also: nearly all actives have a fitted effect of over 25% in size). The settings on record: HEK293T ATAD5-luc cells viability, CellTiter-Fluor, 15.5 h; series mostly up to 83.3 µM. The method, boiled down:
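HEK293T cells carrying luciferase-tagged ATAD5, 2,000 cells/well, exposed to compound for 15.5 hr at 37C. Viability read as live-cell protease activity by CellTiter-Fluor fluorescence after 30 min at 37C.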

Experiment [18] in a line: qHTS assay for small molecule disruptors of the mitochondrial membrane potential (AID 720635). Also: potency is read from the fitted curve at half-maximal effect. The note with it: HepG2 mitochondrial membrane potential, Mito-MPS dye ratio; series mostly up to 83.2 µM. Put shortly:
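Mitochondrial membrane potential tracked with Mito-MPS dye, red aggregates (ex 540/em 590 nm) against green monomers (ex 490/em 535 nm). Compound treatment 1 hr at 37C, dye 30 min in HepG2.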

Experiment [19] can be described thus: qHTS assay to test for compound auto fluorescence at 535 nm (green) in HEK293 cell free culture (AID 720682). The settings on record: cell-free medium, green autofluorescence 485/535 nm; series mostly up to 91.3 µM. Put shortly: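 Fluorescein serves as the green reference fluorophore; each compound's intrinsic emission at 535 nm (excitation 485 nm) is reported as an equivalent amount of that dye, measured in serum-containing DMEM without cells.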

Chain of Glucocorticoid receptor (Homo sapiens) (P04150 whole entry, looked up): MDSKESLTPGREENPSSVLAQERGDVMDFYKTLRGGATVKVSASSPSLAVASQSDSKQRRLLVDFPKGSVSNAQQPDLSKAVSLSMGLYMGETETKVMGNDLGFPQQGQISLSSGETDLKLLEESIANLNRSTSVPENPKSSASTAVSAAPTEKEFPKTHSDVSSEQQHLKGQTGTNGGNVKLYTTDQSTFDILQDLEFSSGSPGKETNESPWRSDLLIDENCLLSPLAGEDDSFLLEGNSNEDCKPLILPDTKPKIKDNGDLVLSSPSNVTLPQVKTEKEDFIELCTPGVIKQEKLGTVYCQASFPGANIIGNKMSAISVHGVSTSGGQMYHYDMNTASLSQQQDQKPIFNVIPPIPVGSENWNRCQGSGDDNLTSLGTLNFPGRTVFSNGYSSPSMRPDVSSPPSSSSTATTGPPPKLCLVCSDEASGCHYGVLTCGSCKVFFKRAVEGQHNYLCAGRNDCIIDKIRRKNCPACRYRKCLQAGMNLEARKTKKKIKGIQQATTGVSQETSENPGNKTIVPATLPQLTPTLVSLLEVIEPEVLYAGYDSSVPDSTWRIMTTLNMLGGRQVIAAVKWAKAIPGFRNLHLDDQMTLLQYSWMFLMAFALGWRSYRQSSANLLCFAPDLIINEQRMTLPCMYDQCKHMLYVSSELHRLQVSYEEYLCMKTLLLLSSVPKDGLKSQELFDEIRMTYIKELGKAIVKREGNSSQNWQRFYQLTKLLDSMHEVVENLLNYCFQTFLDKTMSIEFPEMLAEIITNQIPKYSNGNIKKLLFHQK

As for `Cc1ccc2c(n1)Oc1ccc(C(C)C(=O)OCC(=O)N(C)C)cc1C2` (configuration not stated), the Potency result in experiment [1], in experiment [2], in experiment [3], in [4], in [6] and in [7] was “inactive” each time. Besides, the Potency entry in experiment [9], in experiment [10], in experiment [12], in experiment [14] and in experiment [15] was “inactive” throughout. Moreover, the compound was called inactive in experiment [5], in experiment [8], in experiment [11] and in experiment [13].

Take `CCCC(=O)O`: the Potency entry in experiment [16], in experiment [1], in [17], in [2], in experiment [18] and in [3] was “inactive” in each case. For the same compound, the Potency entry in experiment [4], in experiment [6], in experiment [7], in experiment [19], in experiment [9] and in experiment [10] was “inactive” throughout. The Potency entry in experiment [12], in experiment [14] and in experiment [15] was “inactive” throughout. The result in [5], in experiment [8], in experiment [11] and in experiment [13] was inactive.

Take `S=C(NC1CCCCC1)NC1CCCCC1`: the Potency result in experiment [16], in experiment [2], in [3], in [4], in experiment [6] and in [7] was “inactive” in each case. In addition, the Potency result in experiment [19], in experiment [9], in [10], in experiment [12], in [14] and in experiment [15] was “inactive” in each case. The Potency in experiment [18] is 53.4 µM (active) and 54.5 µM (active). The compound was called inactive in experiment [5], in experiment [8] and in [11].

For the compound `OC[C@H]1O[C@@H]2O[C@H]3[C@H](O)[C@@H](O)[C@@H](O[C@H]4[C@H](O)[C@@H](O)[C@@H](O[C@H]5[C@H](O)[C@@H](O)[C@@H](O[C@H]6[C@H](O)[C@@H](O)[C@@H](O[C@H]7[C@H](O)[C@@H](O)[C@@H](O[C@H]8[C@H](O)[C@@H](O)[C@@H](O[C@H]1[C@H](O)[C@H]2O)O[C@@H]8CO)O[C@@H]7CO)O[C@@H]6CO)O[C@@H]5CO)O[C@@H]4CO)O[C@@H]3CO`, the Potency entry in experiment [16], in [1], in experiment [17], in experiment [2], in experiment [3] and in [4] was “inactive” in each case. The Potency result in [6], in experiment [7], in experiment [19], in experiment [9], in experiment [10] and in [12] was “inactive” throughout. Also, the Potency result in [14] and in experiment [15] was “inactive” in each case. Also, the outcome in experiment [5], in experiment [8], in experiment [11] and in experiment [13] was inactive.

Consider `CCC(C)c1ccccc1O` (configuration not stated), for which the Potency entry in experiment [16], in experiment [1], in experiment [17], in experiment [2], in experiment [3] and in experiment [4] was “inactive” in each case. The Potency entry in [6], in experiment [7], in experiment [19], in [9], in experiment [10] and in [12] was “inactive” in each case. Moreover, the Potency entry in [14] and in [15] was “inactive” throughout. The Potency in [18] was 54.1 µM (active) and 30.6 µM (active). Further, the compound was classed as inactive in experiment [5], in experiment [8] and in experiment [11].

Regarding `COc1c(Cl)c(Cl)c(Cl)c(Cl)c1Cl`, the Potency result in experiment [16], in [1], in experiment [17], in experiment [2], in [3] and in experiment [4] was “inactive” throughout. Moreover, the Potency result in experiment [6], in experiment [7], in [19], in experiment [9], in experiment [10] and in [12] was “inactive” in each case. Also, the Potency result in experiment [14] and in experiment [15] was “inactive” each time. The result in experiment [8] and in [11] was inactive.
